Consider 31 compounds from PubChem BioAssay (NCATS).

Results filed as inconclusive are left out. Unmarked numbers belong to inactive results. Activity calls are given as the source filed them. Calls come from the whole dose curve; as a rule, active = well fitted cell-killing curve with a large enough effect; inconclusive = small, poorly fitted or top-dose-only effect; inactive = flat fitted curve, though single readings scatter. Numbered stars: 1 amine (or outer) side, 2 acyl side, 3 side chain; on linkers, the order of the positions; unused ones are H or OH. Bridge positions count the residues as written; N and C are the ends. Square brackets hold non-standard residues; d marks the D form. Peptide text beside a SMILES is read from it. I, II: the chains in the order shown. Actinocin(9to1) = Cc1c2oc3c(C)ccc(C(=O)[*:1])c3nc-2c(C(=O)[*:2])c(N)c1=O; NMeV = CN[C@H](C(=O)O)C(C)C; Sar = CNCC(=O)O
Potency is the fitted concentration of half-maximal effect.

The assay in a line: qHTS of pediatric cancer cell lines to identify multiple opportunities for drug repurposing: Confirmatory screen for SK-N-SH cells (AID 1347129).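 For activity change, negative = cytotoxic: plate controls were DMSO for no effect and bortezomib control for full effect.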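 Note: cells exposed to compound for 48 h before viability read; nearly all actives have a fitted effect of over 60% in size.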 The following applies: SK-N-SH neuroblastoma cell viability; series mostly up to 46.1 µM; activity change, negative = cytotoxic: at the top concentration. An excerpt: Drug repurposing or repositioning has been offered as a strategy for drug development in oncology programs. This approach has special potential for childhood cancers and other rare or orphan diseases, where the expected return on new drug development has been a disincentive to pharmaceuticals.
In this project we exploit the poly-pharmacology of drugs to discover new indications via phenotypic screening of a panel of 19 well-characterized cell lines derived from solid tumors seen in children and adolescents. The goal is to identify approved drugs with previously unrecognized anticancer properties that has the potential to reveal new mechanisms and biological processes involved in carcinogenesis or drug resistance. We employed a titration-based paradigm (quantitative high-throughput screening or qHTS), where all compounds were tested at multiple concentrations for their effect on cell viability. Concentration-response curves (CRCs) were derived directly from the primary screen, and both potency and efficacy values were used to identify compounds with robust bioactivity profiles. We screened the NIH Chemical Genomics Center (NCGC) Pharmaceutical Collection (NPC) and Mechanism Interrogation Plate (MIPE) small molecule collections of approved and investigational compounds against these cell lines; and measured metabolically active cells after 48 hours of compound treatment as a proxy for cell viability.
Assay Submitter: Nathalia J. Martinez, National Center for Advancing Translational Sciences, National Institutes of Health, Rockville, MD, USA; email: natalia.martinez@nih.gov
[1] Shen, M et al. Quantitative high-throughput phenotypic screening of pediatric cancer cell lines identifies multiple opportunities for drug repurposing. Oncotarget 2017 Dec 19;9(4):4758-4772. PMID 29435139.
The cells were obtained from University of North Carolina (UNC), Pediatric Preclinical Testing Program (PPT), and Coriell Institute (CI).
qHTS cell viability assay:
Cells were assayed in growth media at a density of 500-1,000 cells/well. Five microliters of cells were dispensed into 1,536-well, white, solid-bottom, TC-treated plates (Greiner Bio One) using a multidrop dispenser and incubated at 37 degrees C, 5% CO2, under a humidified atmosphere for 5 hours. Twenty-three nanoliters of compounds and controls (neutral control DMSO or positive control bortezomib at final concentration of 2.3 µM) were subsequently transferred by Kalypsys pintool. For primary screens, the MIPE collection was tested at 11-point dilutions (final concentrations range from 0.78 nM to 46 µM) and the NPC collection at 8-point dilutions (final concentrations range from 0.59 nM to 46 µM). Compounds tested in follow-up screens were assayed at 11-point dilutions. Cells were incubated for 48 hours, followed by addition of 3 µL of CellTiter-Glo (Promega). After a 15 min incubation at room temperature, samples were analyzed for luminescence intensity using a ViewLux High-throughput CCD imager equipped with clear filters.
In general terms: In qHTS, concentration-response curves come from the screen itself.
As to `COCc1c(C(C)C)nc(C(C)C)c(/C=C/[C@@H](O)C[C@@H](O)CC(=O)O)c1-c1ccc(F)cc1`, the Potency was 0.418 µM (active).

On to `Oc1ccc(O)cc1`, for which the “activity change, negative = cytotoxic” value was -19.4%.

For the compound `CCC(C(=O)OCCN(CC)CC)c1ccccc1` (stereo unspecified), the “activity change, negative = cytotoxic” value was -0.665%.

As for `C[C@@H]1C[C@H]2[C@@H]3C[C@H](F)C4=CC(=O)C(Cl)=C[C@]4(C)[C@@]3(F)[C@@H](O)C[C@]2(C)[C@@]1(O)C(=O)CO`, the “activity change, negative = cytotoxic” value is 7.2%.

Regarding `C[C@]12CCC(=O)C=C1CC[C@H]1[C@@H]3CC[C@](O)(C(=O)CO)[C@@]3(C)C[C@H](O)[C@@]12F`, the “activity change, negative = cytotoxic” value is 2.8%.

Consider `C[C@@H]1C[C@H]2[C@@H]3CCC4=CC(=O)C=C[C@]4(C)[C@@]3(F)[C@@H](O)C[C@]2(C)[C@H]1C(=O)CO`, for which the “activity change, negative = cytotoxic” value is 10.5%.

`CC(=O)Oc1ccc(C(c2ccc(OC(C)=O)cc2)c2ccccn2)cc1`: the “activity change, negative = cytotoxic” value was -0.247%.

On to `CCCCC(=O)O[C@]1(C(=O)CO)CC[C@H]2[C@@H]3CCC4=CC(=O)CC[C@]4(C)[C@H]3[C@@H](O)C[C@@]21C`, for which the “activity change, negative = cytotoxic” value is 6.97%.

Consider `CCCCC(CC)CN=C(N)NC(N)=NCCCCCCN=C(N)NC(N)=NCC(CC)CCCC` (stereo unspecified), for which the Potency was 11.8 µM (active).

On to `CC1(C)O[C@@H]2C[C@H]3[C@@H]4C[C@H](F)C5=CC(=O)CC[C@]5(C)[C@H]4[C@@H](O)C[C@]3(C)[C@]2(C(=O)CO)O1`, for which the “activity change, negative = cytotoxic” value is 11.4%.

Take `CC(=O)OCC(=O)[C@@]12OC(C)(C)O[C@@H]1C[C@H]1[C@@H]3C[C@H](F)C4=CC(=O)C=C[C@]4(C)[C@@]3(F)[C@@H](O)C[C@@]12C`: the “activity change, negative = cytotoxic” value was -2.4%.

Regarding `COc1cc(C=C2CCC/C(=C\c3ccc(O)c(OC)c3)C2=O)ccc1O`, the Potency was 18.7 µM (active).

For `CC(=O)OCC(=O)[C@@]1(OC(C)=O)[C@@H](C)C[C@H]2[C@@H]3C[C@H](F)C4=CC(=O)C=C[C@]4(C)[C@@]3(F)[C@@H](O)C[C@@]21C`, the “activity change, negative = cytotoxic” value was 5.18%.

With `CC(=O)OCC(=O)[C@@]1(O)CC[C@H]2[C@@H]3CCC4=CC(=O)C=C[C@]4(C)[C@H]3[C@@H](O)C[C@@]21C`, the “activity change, negative = cytotoxic” value was 1.54%.

Regarding `NC(=O)CC[C@@H]1NC(=O)[C@H](Cc2ccccc2)NC(=O)[C@H](Cc2ccc(O)cc2)NC(=O)CCSSC[C@@H](C(=O)N2CCC[C@H]2C(=O)N[C@@H](CCCN=C(N)N)C(=O)NCC(N)=O)NC(=O)[C@H](CC(N)=O)NC1=O`, the “activity change, negative = cytotoxic” value is -10.7%.

Take `CC(C)(C(=O)c1cccnc1)c1cccnc1`: the “activity change, negative = cytotoxic” value is 3.01%.

With `CC(=O)[C@H]1CC[C@H]2[C@@H]3C[C@H](C)C4=CC(=O)CC[C@]4(C)[C@H]3[C@@H](O)C[C@]12C`, the “activity change, negative = cytotoxic” value was -14.3%.

In the case of `CN(C)/N=N/c1nc[nH]c1C(N)=O`, the “activity change, negative = cytotoxic” value is 9.25%.

For `CC(=O)OCC(=O)[C@@]1(O)[C@H](C)C[C@H]2[C@@H]3CCC4=CC(=O)C=C[C@]4(C)[C@@]3(F)[C@@H](O)C[C@@]21C`, the “activity change, negative = cytotoxic” value is -6.61%.

For the compound `C=C1C[C@H]2[C@@H]3C=C(C)C4=CC(=O)CC[C@]4(C)[C@H]3CC[C@]2(C)[C@@]1(OC(C)=O)C(C)=O`, the “activity change, negative = cytotoxic” value is 1.07%.

As for `CCCCCCC[N+](CC)(CC)CCCCc1ccc(Cl)cc1`, the Potency is 20.9 µM (active).

As for `CCOc1ccc2nc3cc(N)ccc3c(N)c2c1`, the Potency is 14.8 µM (active).

For `C[C@]12C=CC(=O)C=C1CC[C@@H]1[C@@H]2[C@@H](O)C[C@@]2(C)[C@H]1CC[C@]2(O)C(=O)CO`, the “activity change, negative = cytotoxic” value was 6.26%.

With `COc1cccc2c1C(=O)c1c(O)c3c(c(O)c1C2=O)C[C@@](O)(C(=O)CO)C[C@@H]3O[C@H]1C[C@H](N)[C@H](O)[C@H](C)O1`, the Potency is 1.32 µM (active).

As to `Cc1c2oc3c(C)ccc(C(=O)N[C@@H]4C(=O)N[C@H](C(C)C)C(=O)N5CCC[C@H]5C(=O)N(C)CC(=O)N(C)[C@@H](C(C)C)C(=O)O[C@@H]4C)c3nc-2c(C(=O)N[C@@H]2C(=O)N[C@H](C(C)C)C(=O)N3CCC[C@H]3C(=O)N(C)CC(=O)N(C)[C@@H](C(C)C)C(=O)O[C@@H]2C)c(N)c1=O` (I: T[dV]P[Sar][NMeV] / II: T[dV]P[Sar][NMeV]; ester I:1-I:C, II:1-II:C; linker I:N-II:N via Actinocin(9to1)), the Potency was 0.0118 µM (active).

Take `C[n+]1c2cc(N)ccc2cc2ccc(N)cc21` (tested in a mixture with another compound): the Potency is 8.33 µM (active).

Regarding `C[C@H]1C[C@H]2[C@@H]3CCC4=CC(=O)C=C[C@]4(C)[C@@]3(Cl)[C@@H](O)C[C@]2(C)[C@@]1(O)C(=O)CO`, the “activity change, negative = cytotoxic” value is 5.35%.

In the case of `COc1c(C)c2c(c(O)c1C/C=C(\C)CCC(=O)O)C(=O)OC2`, the Potency is 18.7 µM (active).

Take `NC(CO)(CO)CO`: the “activity change, negative = cytotoxic” value was 5.25%.

Regarding `CN(C)C(=S)SC(=S)N(C)C`, the “activity change, negative = cytotoxic” value was -0.459%.

Turning to `C[C@]12C=CC(=O)C=C1[C@@H](F)C[C@@H]1[C@@H]2[C@@H](O)C[C@@]2(C)[C@H]1CC[C@]2(O)C(=O)CO`, the “activity change, negative = cytotoxic” value is -1.49%.
